Assay outcomes: PubChem BioAssay, National Center for Advancing Translational Sciences (NCATS)
Shown are actives, neighbours in structure and some others; about 2.3% of the full set was active somewhere.
TGFb SMAD3 inh – blocks TGF-b signaling; HepG2 CAGA-GFP TGF-b/SMAD3 reporter, GFP fluorescence, 18 h; TGF-beta stimulated, 500 pg/mL final; Potency, µM (top dose mostly 46.1 µM), for the others: at the top dose activity, negative = inhibition, most hits filed as inhibitors; actives 1.2% (n = 410,000); note: % is set by controls: 0 for no effect and ±100 for the full control effect; nearly all actives have a fitted effect of over 65% in size
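Inhibition was scored as loss of TGF-beta-induced (500 pg/mL final, 18 hours, 37 degrees C) GFP in HEPG2 cells carrying a CAGA-GFP reporter, in DMEM with 1% FBS. Well GFP was summed per cell; Activity was normalised to unstimulated and stimulated DMSO wells, then concentration-response fitting.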
HepG2 viability – counter-screen for TGF-b inhibitors: cytotoxicity in HepG2 cells. HepG2 CAGA-GFP viability, ATP luminescence, 18 h. Potency, µM (doses to about 46.1 µM), for the others: at the top dose activity change, negative = cytotoxicity, hits mostly cytotoxic. actives 0.76% (n = 410,000). AID 588856
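HepG2 CAGA-GFP cells (1000/well, DMEM with 1% FBS) received compound, then TGF-beta at 500 pg/mL final, and were incubated 18 hours at 37 degrees C. Viability was read by CellTiter-Glo luminescence. Media-only wells were set as complete cell-killing and DMSO as no toxicity.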
S2 tox – cell viability loss in ATXN counter-screen. S2 cells (HEK-293 line with an ATXN2-luciferase reporter) viability, CellTiter-Fluor protease fluorescence, 24 h. Potency, µM (top dose mostly 56.7 µM), actives largely listed as cytotoxic. actives 0.49% (n = 400,000); note: nearly all actives have a fitted effect of over 40% in size
ATXN2 expr inh – ATXN2 expression inhibition; HEK-293 ATXN2-luciferase reporter, luminescence, 24 h; Potency, µM (series often up to 57 µM), for inactives: top-dose activity change, negative = inhibition, most hits filed as inhibitors; actives 0.72% (n = 360,000); AID 1745845; note: % is set by controls: 0 for no effect and ±100 for the full control effect; nearly all actives have a fitted effect of over 55% in size
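qHTS (up to 57 uM final) was run with 24 h compound exposure of reporter cells at 37 °C. Each well was multiplexed: SteadyGlo luminescence measured ATXN2-luciferase expression after a fluorogenic Gly-Phe-AFC viability readout (25 uM final).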
An asterisk follows results filed as active; i = inactive; u = inconclusive; x = not tested or not shown; ! = a repeat was not active; [ ] = another dose, or the depositor's remark. Calls come from the whole dose curve; as a rule, active = well fitted curve in the direction sought with a large enough effect; inconclusive = small, poorly fitted or top-dose-only effect, or another doubt; inactive = no such curve, though single readings can be large; an effect the other way counts as inactive or inconclusive. Potency is the fitted concentration of half-maximal effect.

SMILES | TGFb SMAD3 inh | HepG2 viability | S2 tox | ATXN2 expr inh
COc1ccccc1NC1=C(N2CCCCC2)C(=O)c2ccccc2C1=O | u | 15.8µM* | u | u
O=C(Cn1cc(SCc2cccc(C(F)(F)F)c2)c2ccccc21)N1CCCCCC1 | u | -14.3% | x | x
COc1cc2nc(CC(O)c3nc4cc(OC)c(OC)cc4[nH]3)[nH]c2cc1OC (centres undefined) | 1.5% | 5.8% | x | x
Cc1ccc([N+](=O)[O-])cc1N=Nc1c(C)[nH]n(C(N)=S)c1=O | u | -15.5% | u | x
N=c1n(CCCOc2ccccc2Cl)c2ccccc2n1CC(N)=O | 12.6µM* | -188.2% | i | u
CN1CCN(/N=C/c2ccc(N(c3ccccc3)c3ccccc3)cc2)CC1 | 2µM* | 4.4% | x | 0.844µM*
O=C(NOCC(O)CO)c1cc(Br)c(F)c(F)c1Nc1ccc(I)cc1F (centres undefined) | x | x | x | -6.8%
C[C@H](CN1CCCC1)C(=O)c1ccc(C(F)(F)F)cc1 | x | x | i | 0.8%
Cc1cc(C)n(-c2ccc(C(=O)N3CCc4c(cnc(C)c4CNC(=O)c4ccccc4F)C3)cc2)n1 | x | x | i | x
CCc1nc2cc(C(=O)NC3CCOC(C)(C)C3)cc(NC(=O)c3ccccc3OC)c2n1C (centres undefined) | x | x | i | x
C/C(=N/NC(=O)c1cnccn1)c1ccncc1 | 16.7% | 10.8% | i | -12.2%[11.3 µM]
Cc1nc(N)nc(N)c1-c1ccc(Cl)c(Cl)c1 | u | 0.631µM* | i | 7.94µM*!
O=C(CCl)N=c1sccn1Cc1cccc2ccccc12 | u | -110.9% | u | 0.0299µM*
COc1cccc(CNc2nc3cc(-c4ccc(F)cc4)sc3c(=O)n2C)c1OC | -2.1% | -25.8% | i | -6.5%
O=C(NCc1ccncc1)c1cnn(-c2ncc3c(n2)-c2ccccc2CC3)c1C1CC1 | x | x | i | x
COc1ccc2c(c1)C=C/C2=C\c1ccc(N(C)C)cc1 | -2.3% | -29.7% | x | x
COc1ccccc1-c1cn[nH]c1-c1ccc(OCc2ccccc2F)cc1O | u | 22.4µM* | u | u
CC1CCc2c(nc3nc[nH]n3c2=O)C1 (centres undefined) | 5.8% | -24.6% | i | -10.9%
CC(C)(C)n1ncc2c(=O)n(Cc3ccccc3CS(=O)(=O)c3ccccc3)cnc21 | -9.4% | -27.3% | x | x
CC[C@H](CO)Nc1nc(NCc2ccccc2)c2ncn(C(C)C)c2n1 | x | x | x | 24.3µM*
COc1ccc(-c2nc(C)c(CCNS(=O)(=O)c3cc(C)c(C)cc3C)s2)cc1 | 11.2µM* | -25.4% | u | u
COc1ccc(C(C(=O)NC2CCCCC2)N(C(=O)CCl)c2cccc(Cl)c2)cc1 (centres undefined) | u | 11.2µM* | 7.08µM* | 6.31µM*
C/C(=C1/C=Nc2ccccc21)c1ccc(N(C)C)cc1 | u | -41.6% | x | x
O=C(NC1CCCCC1)C(c1cccnc1)N(C(=O)CCl)c1ccc(F)cc1 (centres undefined) | u | -75.8% | 6.31µM* | 3.98µM*
CCCC(=O)OCOC(=O)C1=C(C)NC(C)=C(C(=O)OC)C1c1cccc(Cl)c1Cl (centres undefined) | x | x | i | 6.1%
SMILES | TGFb SMAD3 inh | HepG2 viability | S2 tox | ATXN2 expr inh
CN(C)c1ccc(C(=O)N/N=C/c2cc(Br)cc(Br)c2O)cc1 | u | -31.7% | i | 3.55µM*
CCOC(=O)COc1ccc(/C=C/[N+](=O)[O-])c(OCC(=O)OCC)c1 | u | -64.4% | 10µM* | 8.91µM*
CCC1=Nc2cc(C(=O)N3CCCCC3)ccc2Sc2ccc(C)cc21 | -15.8% | -4.2% | 31.6µM* | u
CCc1c(C2(O)CCCCC2)[nH]c2ccc(C(F)(F)F)cc12 | 11.2µM* | -109.8% | x | -62.7%
Cc1cc2[nH]c3c4ccccc4nc(C)c3c2cc1C | 12.6µM* | 17.8µM* | x | u
COC(=O)[C@@]1(Cc2ccccc2)[C@@H]2C(=CC(=O)[C@H]2CC(=O)C(=O)N(C)C)CN1C(=O)c1ccccc1 | u | -51.3% | 20µM* | 28.2µM*
Cc1ccnc2ccc(I)cc12 | -1.4% | 3.8% | x | x
Nc1nc2c(c(=O)[nH]1)N(C=O)C(CNc1ccc(C(=O)N[C@@H](CCC(=O)O)C(=O)O)cc1)CN2 (some centres undefined) | x | x | i | x
CC(C)C[C@H]1CNC(=S)N1CC1CCCN1C[C@H](Cc1ccc(O)cc1)N1C[C@H](Cc2ccccc2)N(CC2CCCCC2)C1=S (some centres undefined) | u | -2.2% | u | -27.3%
O=S(=O)(c1ccc(N2CCC(c3ccc(Cl)cc3)=N2)cc1)N(CCO)CCO | u | 20µM* | x | -27.1%
O=C(O)Cc1c[nH]c2ccccc12 | -1.1% | -3.8% | i | -1.4%
Cc1ccccc1CN1[C@@H](CC2CCCCC2)COCCS1(=O)=O | 11.2µM* | 11.2µM*! | u | -33.2%
COc1cc(N(C)C)c(OC)cc1C=O | -8.2% | 22.4% | x | x
N/C(=C\c1ccccc1)c1ccncc1 | 8.1% | 10.6% | x | x
COc1cccc2sc3cc(C#CC4(O)CCCCC4)ccc3c(=O)c12 | 7.08µM* | 7.08µM* | u | u
COc1ccc(NS(=O)(=O)c2ccc3[nH]c4c(c3c2)CCCC4)cc1Cl | u | -109.2% | u | u
COc1ccc(C2NC(=S)N3C(c4ccc(OC)c(OC)c4)NC(=S)N23)cc1OC (centres undefined) | x | x | i | x
COc1ccccc1-c1ccc2c(c1)C(C)(Cc1cc(Cl)ccc1C(F)(F)F)C(=O)N2 (centres undefined) | 17.8µM* | -102.4% | i | u
C(=C\c1nc2ccccc2o1)/c1ccc2c(c1)OCO2 | -1.9% | 1.6% | x | x
NC(=O)c1ccc[n+]([C@@H]2O[C@H](COP(=O)([O-])OP(=O)(O)OC[C@H]3O[C@@H](n4cnc5c(N)ncnc54)[C@H](O)[C@@H]3O)[C@@H](O)[C@H]2O)c1 | x | x | i | x
S=c1c2c(nc3nc[nH]n13)CCC2 | 10µM* | -63.8% | 6.31µM* | x
CC(C)(C)c1ccc(OCCNCc2ccccc2)cc1 | -3.2% | -42.9% | i | -3.9%
O=C(CCl)N(c1ccc(Cl)cc1)c1c[nH]c2ccccc12 | 15.8µM* | 17.8µM* | 17.8µM* | u
O=[N+]([O-])c1ccc(NN=Cc2ccc(O)cc2O)nc1 | 1.9% | -13.5% | i | u
COC(=O)c1cc(NC(=O)Nc2cccc(Cl)c2)ccc1Cl | 15.8µM* | -90.5% | i | u
Cc1ccc2nc3sc(C(=O)N4CCOCC4)c(N)c3cc2c1 | -14.0% | -18.6% | i | 2.51µM*
